Laboratory results taken from PubChem BioAssay AID1508600 (Functional Genomics Laboratory (NCATS/FGL), 2020).
About 3,700 (7%) of roughly 53,000 sequences were called active. The full list was thinned out, with actives kept by preference. A number with no mark means an inactive call.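 The calls were made as follows: active = gene knockdowns whose robust z-score for IL-1 alpha signal is at least 2 or at most -2, so actives lie on both sides; inactive = the rest.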

Assay: Components of the Cytosolic LPS Sensing Pathway: Gene Identification via Genome-wide siRNA Screen;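 also: robust z of the log signal after scaling to non-targeting control siRNA wells of the plate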
Conditions: RAW264.7 macrophages, IL-1a HTRF, actives lie on both sides, screened at 100 nM (by protocol), cells primed 5 h with Pam3CSK4 first
How it was run: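 Using IL-1a HTRF as read-out, the screen measured release from RAW264.7 cells after 48h siRNA knockdown (100 nM), 5 h Pam3CSK4 priming and 24 h cytosolic LipidA. Values were expressed relative to negative-control wells as robust z-scores.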

Row | Sequence | z-score
1 | GGGAAUGGAAACGGCCAUGTT against Nmt1 | 2.02 (active)
2 | GGAUUUCUUCUUAUGAUGATT against Khnyn | -1.21
3 | CCACGUAUUGUUAGUAGAATT against Ei24 | 0.251
4 | CCUGGACCCAUGAAGUCUUTT against Ahnak | 0.911
5 | CCUUCUAAUUAUCACCAAATT against Arhgap18 | -0.102
6 | GCCGAUUGUCCUAUCUCCATT against Spg7 | 1.63
7 | CGAUGGUGAUUCCCAUGUUTT against Olfr996 | 0.529
8 | GGUCAGCAUUUGCUAUGAATT against Tmsb15l | -2.02 (active)
9 | GCAUUAGUCAUUGUUAACGTT against Hsd17b4 | 0.653
10 | CCUUCUAAACACUUGACUUTT against Ugt2b5 | 0.106
11 | GGAAAUUGUCUUUGGCUUUTT against Otop1 | -0.0923
12 | GGCUCUAACUAUUAUGUGCTT against Psmc4 | -2.9 (active)
13 | GGCCAGAACUUAAAUUUUCTT against Nbr1 | 0.658
14 | GGACUUAAGUACAAAGAUCTT against Sap18 | 1.46
15 | CCAAAGUCUGUUAAUGGGUTT against 4921517D22Rik | 0.401
16 | GCGAGUUCGGAAGAAGUAUTT against Ddx41 | -0.198
17 | GCCCGAAUACAGGAAGAUCTT against Hspg2 | 1.42
18 | GGACAUUGAGGAUUAUGUCTT against Med24 | 0.332
19 | GGUUUGGAUGUGAAACAAGTT against Myot | -0.861
20 | GGAGAUGAUGCCGUCAUUCTT against Chaf1b | 1.97
21 | GGCUUCCACGUAAUUGUCCTT against Six3os1 | 0.649
22 | GGUAACCAAAACAAUUCUGTT against Cog8 | -0.00241
23 | GGGCCUUCAAAACGAGAAGTT against Cyp4f39 | 0.339
24 | GGCCUCAGCUCACAACAAATT against Sf3b4 | -1.71
25 | GGUCAACGUGUAUGUAUUUTT against Lrat | -1.27
26 | CCAUACAAUAAGAGUGCUATT against Clec4a4 | 0.936
27 | CCAGGUCGAACUUCUGUGCTT against Slc39a8 | -0.82
28 | UACCAGAAGUACCUGUCCCTT against Lbx1 | 3.33 (active)
29 | GGUGACUACUACAGGAAACTT against Hps1 | 2.3 (active)
30 | GGAUGAAGAUGGAGACAUGTT against Lmx1b | -2.58 (active)
